CDK5 inh: CDK5/p35 (human) kinase inhibition. Q00535+Q15078. Recombinant CDK5/p35, ADP-Glo luminescence, 60 min. inhibition, % at 10 µM. 0.01% of 330,000 active. AID 488839;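 active = highest replicate inhibition of at least 50% and at least 75% of replicates reaching 50%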;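 also: plate controls were DMSO neutral control for no effect and GW8510 at 10 µM for full effect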
ALR inh: inhibitors of human sulfhydryl oxidase ALR | P55789 | purified ALR, DTT oxidation, H2O2 HRP-luminol luminescence | inhibition, % (concentration not given with the values) | 3.8% of 290,000 active;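 active = mean replicate inhibition above about 79%, with every replicate also reaching it, limit read from the data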
Target sequence (P55789 whole entry, looked up): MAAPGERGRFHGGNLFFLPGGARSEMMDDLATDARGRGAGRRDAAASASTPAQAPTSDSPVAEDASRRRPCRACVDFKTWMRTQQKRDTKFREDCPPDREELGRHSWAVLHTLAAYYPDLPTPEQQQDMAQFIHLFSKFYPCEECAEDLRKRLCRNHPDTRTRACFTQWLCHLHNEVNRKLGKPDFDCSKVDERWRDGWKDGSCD
NSD2 inh: inhibitors of human histone methyltransferase NSD2; 0.54% of 310,000 active; inhibition, % at 12.5 µM; O96028; NSD2 peptide methylation, AlphaScreen, 120 min; in the data active = inhibition above about 50%
CASP6 VEID inh: caspase-6 (human) enzyme inhibition; purified caspase-6, Z-VEID-R110 cleavage fluorescence; 0.53% of 350,000 active; AID 686996; inhibition, % at 12.5 µM;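 active = mean inhibition across replicates at least about 35%, with every replicate also reaching that limit, limit read from the data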;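 also: 0% = median of neutral control wells and 100% = no fluorescence left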
Target sequence (P55212 24-179 limits assumed): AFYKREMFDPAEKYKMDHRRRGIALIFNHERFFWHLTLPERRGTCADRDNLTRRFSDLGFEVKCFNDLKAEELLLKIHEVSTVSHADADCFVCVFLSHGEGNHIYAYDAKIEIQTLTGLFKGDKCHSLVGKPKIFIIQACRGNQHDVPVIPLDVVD
Target sequence (P55212 194-293 limits assumed): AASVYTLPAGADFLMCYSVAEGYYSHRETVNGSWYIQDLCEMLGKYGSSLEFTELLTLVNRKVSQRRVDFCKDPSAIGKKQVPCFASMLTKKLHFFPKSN
N-glyco inh: blocks N-linked glycosylation in D54 reporter cells; D54 ERlucT glycosylation luciferase reporter, 24 h; percent of 100 nM tunicamycin response; 0.23% of 360,000 active; reporter increase, % at 12.5 µM;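 active = mean luciferase reporter signal, scaled so untreated is 0 and the glycosylation-blocking control 100, at or above a set limit in every replicate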;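 also: luciferase carries N-glycosylation sites so blocking glycosylation raises the light; 0% = median of neutral control wells and 100% = median of 100 nM tunicamycin wells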
Mot1-301 SUMO: SUMOylation pathway inhibition by Mot1-301 growth rescue; S. cerevisiae Mot1-301 growth rescue, ATP luminescence, 38.5C; percent above DMSO median, 100 means doubled; growth rescue, % at 18.8 µM; 1% of 320,000 active;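 active = every valid replicate shows activation above 250% relative to neutral control wells; inactive = the rest, any valid replicate at or below 250%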;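 also: OY570 slx delta 5 strain wells were the positive control but not used for scaling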
* marks the source's active call; other numbers are inactive results; ? = inconclusive; nt = no result given. This is a sample that favours compounds with a hit; in the whole collection about 3.9% have one here.

SMILES	CDK5 inh	ALR inh	NSD2 inh	CASP6 VEID inh	N-glyco inh	Mot1-301 SUMO
CN(CCO)c1cnccn1	-0.1	-4.0	-1.1	-6.7	1.9	580.4*
Cc1ccc(C(C2=C(O)CC(C)(C)CC2=O)C2C(=O)CC(C)(C)CC2=O)o1 (centres undefined)	-0.2	97.0*	7.0	nt	0.6	-0.4
Cc1cccc(N(CC(=O)NC(C)C)C(=O)CCC(=O)Nc2ccccn2)c1	1.2	3.3	-1.1	-0.3	2.2	-13.0
O=C(O)COc1ccc(Nc2ccccc2)cc1	0.4	99.4*	11.4	12.1	0.2	4.9
Oc1ccc(/C(Cc2ccc3ccccc3n2)=N\Nc2ccccc2)c(O)c1	-3.3	98.5*	3.8	11.6	-0.3	50.5
COc1ccc(CC(=O)N2CCCC(C)C2)cc1 (centres undefined)	nt	-14.7	8.1	nt	-0.3	-10.1
CCN(CCCNC(=O)c1ccc(N2CCCC2=O)cc1)c1cccc(C)c1	-1.0	90.3*	3.1	nt	-0.4	8.3
CCCCc1ccc(NC(=O)CSC2=C(C#N)C(c3ccco3)C3=C(CCCC3=O)N2)cc1 (centres undefined)	0.3	98.5*	-0.5	nt	-2.1	-4.1
CCCCC(CCC(=O)O)(C(=O)OCC)c1csc(Nc2ccc(C)cc2)n1 (centres undefined)	0.2	98.8*	nt	0.4	1.4	-9.9
C[C@@H]1CCCCO[C@H](CN(C)C(=O)Nc2ccc(C(F)(F)F)cc2)[C@@H](C)CN([C@@H](C)CO)C(=O)c2cc(NC(=O)c3ccccc3)ccc2O1	nt	nt	nt	5.1	nt	nt
O=C(Nc1ccc(CN2CCOCC2)cc1)c1cc2ccccc2o1	-0.7	-8.4	0.2	nt	-12.2	55.7
O=C1/C(=C\c2ccc(O)c(O)c2)C(c2ccccc2)=NN1c1ccccc1	0.9	nt	nt	-2.4	-4.6	nt
N#Cc1cccc(NC(=O)CSc2sc3c(O)cc(=O)[nH]c3c2C#N)c1	-0.1	98.8*	nt	34.7	2.3	6.8
COc1cc(/C=N/n2c(C3CCCCC3)n[nH]c2=S)cc(Br)c1O	1.1	83.5*	5.0	0.2	-0.8	20.5
O=C(NCc1cccs1)c1ccc(CS(=O)(=O)c2ccc(Cl)cc2)o1	-0.7	3.0	1.0	nt	-0.7	-15.9
Cc1cccc(S(=O)(=O)N2C[C@@H](O)COC[C@@H]3O[C@@H](CC(=O)NCCCN4CCOCC4)CC[C@H]32)c1	nt	nt	nt	-2.7	nt	nt
CCOC(=O)n1ccc(C(=O)Nc2ccccc2F)n1	0.7	96.4*	1.9	nt	0.1	-18.4
C[C@@H]1CN([C@H](C)CO)C(=O)c2cccc(N(C)C)c2O[C@H]1CN(C)Cc1ccc(C(=O)Nc2ccccc2N)cc1	nt	nt	nt	-4.3	nt	nt
CCOc1cc(C2Nc3ccccc3NC3=C2C(=O)CC(C)(C)C3)ccc1OC(C)=O (centres undefined)	-0.2	59.3	29.4	-1.1	0.0	-8.9
C[C@@H]1CCCCO[C@H](CN(C)C(=O)Nc2ccccc2)[C@@H](C)CN([C@H](C)CO)C(=O)c2cc(NC(=O)c3ccncc3)ccc2O1	nt	nt	nt	2.0	nt	nt
Cn1c(SCC(=O)N/N=C/C=C\c2ccco2)nc2ccccc21	-0.2	85.9*	4.6	nt	3.3	4.2
O=C(/C=C/c1ccc(NC(=O)c2ccccc2-c2ccccc2C(=O)O)cc1)c1ccccc1	-0.7	98.4*	20.1	24.0	6.8	5.4
CSc1ccc(NC(=O)Nc2ccc(C(=O)NCC(=O)O)cc2)cc1	1.7	97.5*	25.7	52.5*	1.8	9.8
COc1ccc(C(=O)NC(=S)NNC(=O)[C@H]2C[C@@H]2c2ccccc2)cc1OC	3.4	33.7	0.2	-3.9	22.5	-13.6
CCC(=O)N1C[C@@H]2[C@H](c3ccccc31)[C@H](CO)N2C(=O)Nc1ccccc1	nt	nt	nt	-0.5	nt	nt
SMILES	CDK5 inh	ALR inh	NSD2 inh	CASP6 VEID inh	N-glyco inh	Mot1-301 SUMO
Cc1ccc(N/C=C(/C#N)c2ccsc2)cc1	0.9	98.0*	0.9	nt	-1.0	49.0
COc1ccc(S(=O)(=O)N[C@H]2CC[C@H](CC(=O)NCCc3ccccc3)O[C@H]2CO)cc1	nt	nt	nt	-0.8	nt	nt
CCCc1cc(C(N)=O)c(NC(=O)c2ccoc2C)s1	-0.9	98.2*	3.1	10.7	-0.2	3.7
CCOC(=O)C1CCN(C(=O)COc2ccc(S(=O)(=O)N3CCOCC3)cc2)CC1	-1.8	1.4	-1.3	-1.2	0.9	14.5
COc1cc(-c2nc3ccc4ccccc4c3c3c2CCC3)ccc1O	-4.4	96.2*	0.6	-1.6	0.4	79.2
COC(=O)c1ccc(CSc2nnc(CNC(=O)c3ccccc3F)o2)o1	-0.4	97.0*	nt	nt	-0.2	0.4
COCCOC(=O)c1[nH]c2c(c1C)C(=O)CC(c1ccco1)C2 (centres undefined)	1.0	nt	nt	49.6*	?	-3.8
O=C(COc1ccccc1)Nc1nnc(-c2ccccc2)o1	-1.0	92.7*	nt	0.5	1.4	-4.9
COc1cc(-c2noc(C)c2/C=C/c2ccc(OC(C)=O)cc2)cc(OC)c1OC	1.9	2.5	nt	-2.6	27.1*	3.7
C[C@@H]1CN([C@@H](C)CO)C(=O)Cc2cc(NS(=O)(=O)c3ccc(Cl)cc3)ccc2O[C@H]1CN(C)S(=O)(=O)c1ccccc1	nt	nt	nt	-0.7	nt	nt
CCc1cnc(N2[C@H](C#N)[C@@H](c3ccc(-c4cccc(F)c4)cc3)[C@H]2CO)s1	nt	nt	nt	0.2	nt	nt
CC(=O)Nc1cccc(Oc2nc(-c3ccccn3)nc3ccccc23)c1	0.1	-3.2	-0.8	0.1	-1.6	531.9*
CO[C@H]1CN(C)C(=O)c2ccc(NC(=O)Nc3ccccc3F)cc2OC[C@@H](C)NC[C@H]1C	nt	nt	nt	4.9	nt	nt
CCOC(=O)c1c(C)[nH]c(C(=O)OCC(O)=C(C#N)c2nc3ccccc3[nH]2)c1C	-3.8	nt	-1.1	1.7	-7.8	nt
COc1ccc(CSC2=NCCN2)cc1Br	0.4	98.9*	0.8	-2.3	1.0	3.2
COc1ccc(S(=O)(=O)Nc2ccc3c(c2)C(=O)N([C@H](C)CO)C[C@@H](C)[C@@H](CN(C)C(=O)Nc2ccc(C(F)(F)F)cc2)O3)cc1	nt	nt	nt	-1.6	nt	nt
C[C@H]1CN([C@@H](C)CO)C(=O)c2c(c3ccccc3n2C)-c2ccccc2CO[C@H]1CN(C)Cc1ccc(C(=O)O)cc1	nt	nt	nt	2.9	nt	nt
COc1ccc(-c2nc(CS(=O)CC(=O)N3CCN(C)CC3)c(C)o2)cc1 (centres undefined)	nt	99.1*	4.3	-7.8	1.9	11.9
O=C(NN=Cc1ccc(O)cc1)C(=O)NN=Cc1ccc(O)cc1	1.3	nt	-1.2	0.2	0.3	nt
COc1ccccc1OCCC(=O)OCC(=O)NCc1ccc(Cl)cc1	-0.7	96.9*	nt	1.2	1.4	4.0
O=C(N[C@H]1c2ccccc2C[C@H]1O)C1=C[C@H](c2coc3ccccc3c2=O)C[C@H](OCCCCO)O1	nt	nt	nt	2.5	nt	nt
O=c1[nH]c(Nc2ccccc2)cc2cc(Br)ccc12	-1.0	-1.1	nt	98.9*	13.9	115.0
Cc1ccc(-c2nc(N)sc2C)cc1	0.4	nt	0.6	-3.8	1.3	2.5
O=C1NC(=Nc2ccc(O)cc2)S/C1=C/c1ccco1	0.1	10.7	-1.6	39.3*	20.9	-6.8
CNC(=S)NCCc1c[nH]c2ccc(OC)cc12	1.0	98.8*	3.3	-2.0	0.6	-7.2
COc1ccc(-c2nc3cnccn3c2Nc2ccc3c(c2)OCO3)cc1	0.9	87.0*	nt	0.5	-1.2	-9.7
